The values below come from PubChem BioAssay.

Results filed as inconclusive are left out. The source made the active and inactive calls. Unless noted, no cut-off is given here; in the data, nearly all actives have AC50 up to about 30 µM.

A short description of assay [1]: stimulators of nuclear beta-catenin in C2C12, primary screen, imaging, WNT3A-conditioned medium, mouse C2C12, NPC library (AID 1117326; in the data active = nuclear beta-catenin stimulation mostly above about 4.2%, no sharp cut-off; inactive = mostly below about 10%; note: reference of the scale not given here). To be noted: stronger effect = higher value.
Assay [2] can be described thus: stimulators of insulin release from INS-1E, primary screen, cell-based, 5 mM glucose, NPC library (AID 1117329;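 active = compound raises insulin release from rat beta cells at 5 mM glucose, no numeric limit stated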; note: reference of the scale not given here). As to conditions: rat INS-1E insulin secretion, at 10 µM, stronger effect = higher value.
Assay [3] can be described thus: growth inhibition of GSK3B-pretreated HCT116 cells – cell-based, CellTiter-Glo, 0.2 to 20 µM (AID 1117336;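 active = compounds lowering colon cancer cell viability after pretreatment blocking the GSK3B kinase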). As to conditions: HCT116 viability after GSK3B inhibitor, at 20 µM, stronger effect = higher value. Background: Cellular ATP, detected with luciferase, serves as a proxy for viable cell number.
The nature of assay [4]: inhibition of endothelial tube formation, primary screen, imaging, VEGF stimulated, CD31 staining, tube area, NPC library (AID 1117340;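 active = compound that reduces growth-factor-driven endothelial tube area in a mixed cell culture, no cutoff stated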). To be noted: VEGF-stimulated ADSC/ECFC co-culture, at 10 µM, stronger effect = higher value.
A short description of assay [5]: glucagon-like peptide 1 release enhancers, primary assay, NCI-H716 cell line, NPC library (AID 1117341;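 active = compound raises GLP1 secretion from the human gut endocrine cells, with no numeric limit stated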; note: reference of the scale not given here). As to conditions: NCI-H716 cells, at 10 µM, stronger effect = higher value.
Assay [6] in a line: HCT116 colon cancer cell growth inhibition, primary screen, CellTiter-Glo luminescence, NPC library (AID 1117342;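 active = compounds that lower survival of HCT116 colon cancer cells in the luminescence readout, no numeric limit stated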). As to conditions: at 20 µM (top of the series).
Assay [7] can be described thus: CellTiter-Glo luminescent readout of SW480 viability loss, NPC library primary (AID 1117343;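 active = compounds that lower viability of the colon cancer cells in the luminescence readout, with no numeric limit stated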). As to conditions: CellTiter-Glo luminescence; at 20 µM (top of the series) unless noted.
A short description of assay [8]: decreased DLD-1 cellular survival, CellTiter-Glo luminescent readout, NPC compound collection, primary HTS (AID 1117346;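 active = compounds that lower survival of DLD-1 colon cancer cells in the luminescence readout, no cutoff given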). To be noted: DLD-1 viability, CellTiter-Glo luminescence; at 20 µM (top of the series).
Assay [9] is described as follows: growth inhibition of DIPG glioma cells, dose response, cell-based, JHH-DIPG-1, MIPE4.0, CellTiter-Glo, qHTS (AID 1347062; cut-off not given, nearly all actives have AC50 up to about 27 µM;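 for AC50: cells exposed to compound for two days before readout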). To be noted: JHH-DIPG-1 viability, CellTiter-Glo ATP luminescence.
A short description of assay [10]: growth inhibition of DIPG glioma cells, dose response, cell-based, SU-DIPG-IV, MIPE4.0, CellTiter-Glo, qHTS (AID 1347063).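 Note: compound exposure lasted 48 hours before the viability readout.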 As to conditions: SU-DIPG-IV viability, CellTiter-Glo ATP luminescence.
The nature of assay [11]: SU-DIPG-VI glioma cell viability, MIPE4.0 library, CellTiter-Glo luminescence, qHTS (AID 1347066).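 Note: cells exposed to compound for 48 hours before readout.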 To be noted: CellTiter-Glo ATP luminescence.
The nature of assay [12]: survival rescue of mitochondrial mutant cells in low glucose, primary screen, MELAS cybrids, Rieske KO mouse fibroblasts, CellTiter-Glo (AID 1508586;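 active = mean z-score across replicates of 1.96 or higher in either the MELAS or the Rieske mutant cell line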;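 note: z relative to plate mean and SD of compound and empty wells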).
The nature of assay [13]: sensitizers of A549 cells to miR-34 induction, primary screen, imaging, A549 dox-inducible miR-34, nuclei and caspase counts (AID 1347080;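 active = compounds whose cell count with miR-34 switched on is under 0.7 times the count with it off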). To be noted: A549 miR-34 inducible, Hoechst nuclei count, 48 h.
Setting [14] is: MELAS cybrid survival, CellTiter-Glo 48 h, stronger effect = higher value.
The mark [15] stands for this setting: Rieske KO mouse fibroblast survival, CellTiter-Glo 72 h.

As to `CN(c1nccc(=O)[nH]1)C1CCN(c2nc3ccccc3n2Cc2ccc(F)cc2)CC1`, the nuclear beta-catenin stimulation in [1] (at 10 µM) is -1.9% (inactive); in assay [1] (stimulation, at 2 µM), -0.5%. Also, the insulin secretion stimulation in assay [2] was 4.3% (inactive). In addition, the viability decrease in assay [3] was -6.8% (inactive). Also, the tube area decrease in assay [4] was 10.5% (inactive). In addition, the GLP1 secretion stimulation in [5] was -3% (inactive). In addition, the inhibition of viability in assay [6] is 26.2% (inactive). Moreover, the values for the viability decrease (inhibition) in assay [7] and in assay [8] were 9.6% (inactive) and -5.1% (inactive), respectively. Also, the outcome in assay [9], in assay [10] and in assay [11] was inactive. The z-score in assay [12] (setting [14]) is 0.306 (inactive); in [12] (setting [15]) it was 0.258.
For orientation: AC50 means the midpoint of the concentration-response curve, whichever way the signal moves. Turning to `COc1cc(NCc2ccc3nc(N)nc(N)c3c2C)cc(OC)c1OC`, the nuclear beta-catenin stimulation in assay [1] (at 10 µM) was 40.4% (active); in assay [1] (stimulation, at 2 µM), 71.7%. Besides, the insulin secretion stimulation in assay [2] is 3.6% (inactive). The viability decrease in [3] was 105% (active). Further, the tube area decrease in [4] is 60.1% (active). Besides, the GLP1 secretion stimulation in assay [5] is 2.9% (inactive). The inhibition of viability in [6] is 94.9% (active). In addition, the values for the viability decrease (inhibition) in assay [7] and in [8] were 142% (active) and 70.6% (active), respectively. Besides, the AC50 in assay [9] is 18.7 µM (active); in [11] it was 20.9 µM (active).
As for `CCCCCCCCOc1ccccc1C(=O)Nc1ccc(C(=O)OCC[N+](C)(CC)CC)cc1`, the nuclear beta-catenin stimulation in assay [1] (at 10 µM) was 4.2% (inactive); in assay [1] (stimulation, at 2 µM), 0.1%. In addition, the insulin secretion stimulation in assay [2] was 15.7% (inactive). In addition, the viability decrease in [3] was 99.7% (active). The tube area decrease in assay [4] was 101% (active). In addition, the GLP1 secretion stimulation in assay [5] is -3.3% (inactive). In addition, the inhibition of viability in [6] is 98.4% (active). In addition, the viability decrease (inhibition) in assay [7] was 88.6% (active); in assay [8] it was 99% (active). Also, the results for the AC50 in [9] and in assay [10] were 23.5 µM (active) and 18.7 µM (active), respectively. Moreover, the fold change in assay [13] (stronger effect = lower value, cell number ratio, induced over uninduced) is 0.913 (inactive); in assay [13] (measured here: relative caspase fold change +Dox/-Dox), 0.694. In addition, the cell count in [13] (measured here: total cells with miR-34 induction, stronger effect = lower value) came out at 7980; in assay [13] (measured here: total cells without miR-34 induction), 8740. In addition, the z-score is -0.155 (inactive) in [12] (setting [14]) and -0.0436 in assay [12] (setting [15]).
`CCCCCCOC(=O)NC(=N)c1ccc(NCc2nc3cc(C(=O)N(CCC(=O)OCC)c4ccccn4)ccc3n2C)cc1`: the nuclear beta-catenin stimulation in assay [1] (at 10 µM) is 2.7% (inactive); in assay [1] (stimulation, at 2 µM), 2.3%. Also, in [2], the insulin secretion stimulation is 0.9% (inactive). Moreover, the viability decrease in [3] is 78.3% (active). Moreover, the tube area decrease in assay [4] was -1.4% (inactive). Further, the GLP1 secretion stimulation in assay [5] is -2.6% (inactive). For the same compound, the inhibition of viability in assay [6] is 118% (active). For the same compound, the viability decrease (inhibition) in assay [7] was 155% (active); in [8], 102% (active). Also, the AC50 in [9] and in assay [11] was 26.4 µM (active) each time. For the same compound, the call in assay [10] was inactive.
`CN(C)[C@@H](CCOc1cccc2ccccc12)c1ccccc1`: the nuclear beta-catenin stimulation in assay [1] (at 10 µM) is 0.1% (inactive); in assay [1] (stimulation, at 2 µM), -0.4%. In addition, the insulin secretion stimulation in assay [2] is 9.9% (inactive). Also, in assay [3], the viability decrease was 89.7% (active). Besides, in assay [4], the tube area decrease was 20.5% (inactive). In assay [5], the GLP1 secretion stimulation was 6% (inactive). In assay [6], the inhibition of viability was 91.5% (active). For the same compound, the viability decrease (inhibition) in assay [7] was 103% (active); in assay [8], 67% (active). Also, the AC50 in [9] was 20.9 µM (active); in assay [10] it was 23.5 µM (active).
In the case of `O=C(O)c1c(Cl)c(Cl)c(Cl)c(Cl)c1-c1c2cc(I)c(=O)c(I)c-2oc2c(I)c(O)c(I)cc12`, the nuclear beta-catenin stimulation was -2.4% (inactive) in assay [1] (at 10 µM) and -0.6% in assay [1] (stimulation, at 2 µM). Besides, the insulin secretion stimulation in [2] is -1.2% (inactive). The viability decrease in assay [3] was 96.7% (active). For the same compound, the tube area decrease in assay [4] was 23.9% (inactive). In assay [5], the GLP1 secretion stimulation is -4.3% (inactive). For the same compound, the inhibition of viability in assay [6] is 91.6% (active). Besides, the viability decrease (inhibition) in [7] is 90.7% (active); in assay [8], 73.4% (active).
